# Laboratory results published in paper PMC4336329 (PLoS ONE, 2015).
# Hit rate of the full screen: of about 310,000 compounds, about 14,000 (4.5%) showed an effect of 50% or more. Effects have a minus sign here. The sample as a whole holds a higher share of strong results than the screen did.
# Target: human ether-à-go-go-related gene (hERG) potassium channel (human, UniProt Q12809)
# Test: primary screen, population patch clamp on CHO cells stably expressing hERG; higher = less effect of the substance
# 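Also: peak tail current of the secondary pulse compared with the same well before compound.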
# human ether-à-go-go-related gene (hERG) potassium channel, sequence (Q12809 whole entry, looked up): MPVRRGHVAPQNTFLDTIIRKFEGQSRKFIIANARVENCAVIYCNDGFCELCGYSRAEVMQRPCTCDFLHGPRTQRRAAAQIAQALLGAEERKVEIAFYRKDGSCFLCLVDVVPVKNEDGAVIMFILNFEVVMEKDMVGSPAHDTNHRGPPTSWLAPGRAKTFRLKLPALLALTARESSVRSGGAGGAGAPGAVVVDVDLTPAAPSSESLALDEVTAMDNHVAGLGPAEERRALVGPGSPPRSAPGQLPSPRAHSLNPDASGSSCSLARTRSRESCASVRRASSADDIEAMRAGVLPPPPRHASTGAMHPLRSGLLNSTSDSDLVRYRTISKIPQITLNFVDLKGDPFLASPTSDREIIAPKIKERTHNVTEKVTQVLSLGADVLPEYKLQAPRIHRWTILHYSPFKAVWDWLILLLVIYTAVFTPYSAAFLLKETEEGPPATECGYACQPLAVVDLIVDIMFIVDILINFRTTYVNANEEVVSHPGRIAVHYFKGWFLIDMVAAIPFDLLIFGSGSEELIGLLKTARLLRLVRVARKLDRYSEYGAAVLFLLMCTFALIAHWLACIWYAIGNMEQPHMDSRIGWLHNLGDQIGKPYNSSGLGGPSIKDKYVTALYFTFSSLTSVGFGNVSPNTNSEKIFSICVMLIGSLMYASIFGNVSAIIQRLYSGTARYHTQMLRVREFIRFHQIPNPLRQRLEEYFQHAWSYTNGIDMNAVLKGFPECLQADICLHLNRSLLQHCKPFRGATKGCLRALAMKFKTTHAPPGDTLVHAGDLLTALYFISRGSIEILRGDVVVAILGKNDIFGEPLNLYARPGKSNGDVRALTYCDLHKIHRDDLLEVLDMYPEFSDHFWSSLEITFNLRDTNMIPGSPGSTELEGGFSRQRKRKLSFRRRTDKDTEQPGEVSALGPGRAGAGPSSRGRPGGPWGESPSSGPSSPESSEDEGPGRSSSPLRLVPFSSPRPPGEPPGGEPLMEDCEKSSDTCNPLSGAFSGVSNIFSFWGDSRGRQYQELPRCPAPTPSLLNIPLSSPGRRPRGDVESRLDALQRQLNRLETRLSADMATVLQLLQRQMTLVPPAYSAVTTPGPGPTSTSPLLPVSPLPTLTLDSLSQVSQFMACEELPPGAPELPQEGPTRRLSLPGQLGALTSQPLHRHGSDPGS
row,SMILES,"hERG current change (%, negative = inhibition) at 10uM [%]"
1,CCCN(CCC)S(=O)(=O)c1ccc2c(c1)CCCN2C(C)=O,-47.2
2,COc1ccc(OCc2cccc(C(=O)NN)c2)cc1,2.35
3,CCc1ccc(-n2c(SCc3cc(=O)n4cc(Br)ccc4n3)nc3[nH]ncc3c2=O)cc1,-51
4,CCCNC(=O)c1ccc(N2CCC3(CC2)CC(c2ccccc2)=NO3)c(NC(=O)c2cccc(C)c2)c1,-18.6
5,CCCCCn1c(SCC2CCCO2)nc2cc(C(=O)N3CCC(C(N)=O)CC3)ccc2c1=O (stereo not drawn),-64.7
6,CC(=O)Nc1ccc(NC(=S)NC(=O)/C=C/c2ccc(Cl)cc2)cc1,17.7
7,O=C(C[n+]1ccc(C(=O)c2ccccc2)cc1)Nc1ccc(C(F)(F)F)cc1.[Cl-],-11.6
8,CC(C)Sc1nsc2nc(=O)c(/C=C3\C=Nc4ccccc43)c(N)n12,11.7
9,CC1CCN(C(=O)Cn2c(=O)n(Cc3ccc4c(c3)OCO4)c(=O)c3ccccc32)CC1,-18.5
10,Cl.Fc1ccc2c(c1)nnn2C1CCN(Cc2nnnn2C2CCCCC2)CC1,-38.1
11,Nc1nc(CN2CCCCCC2)nc(Nc2ccccc2)n1,-61.4
12,CS(=O)(=O)Nc1cccc(C2=NN(S(=O)(=O)c3ccccc3)C(c3cccs3)C2)c1 (stereo not drawn),-1.94
13,N#C/C(=C\c1ccc(OCc2ccc(Br)cc2)cc1)C(=O)Nc1cccc(C(=O)O)c1,17.8
14,CSc1nnc2c3ccccc3n(Cc3ccccc3)c2n1,25.8
15,Cc1ccc(C(C(=O)NC2CCCC2)N(C(=O)c2csnn2)C2CCCC2)o1 (stereo not drawn),-4.91
16,CCn1nc(C)c(CN2CCC(n3nccc3NC(=O)CCCc3ccccc3)CC2)c1C,-60.1
17,Cc1ccc(OCCN2CCN(CC(O)Cn3c4ccccc4c4ccccc43)CC2)cc1.O=C(O)C(=O)O (stereo not drawn),-25.1
18,CC1(C)CC(CC(=O)NC(=S)Nc2ccc([N+](=O)[O-])cc2)C(=O)O1 (stereo not drawn),-21.2
19,CCOc1ccc(S(=O)(=O)NCCC(=O)NC2CCN(Cc3ccccc3)CC2)cc1,-21.8

row,SMILES,"hERG current change (%, negative = inhibition) at 10uM [%]"
1,CC(C(=O)NC1CCCCC1)N1CCN(S(=O)(=O)c2cccs2)CC1 (stereo not drawn),-9.2
2,Cc1cc(-c2ccccc2)nc(N(C)NC(=O)c2ccc(Cl)cc2)c1S(C)(=O)=O,0.236
3,O=C(Cn1nnc(-c2ccccc2)n1)Nc1cccc(S(=O)(=O)N2CCCC2)c1,-2.26
4,Cc1noc(C)c1S(=O)(=O)Nc1ccc(C(C)C)cc1,-17.6
5,COc1ccc2c(c1)O[C@@]1(CCCC[C@@H]1C)CC2=O,-1.09
6,COc1ccc(CSc2nc(C)[nH]c2[N+](=O)[O-])cc1[N+](=O)[O-],4.63
7,CC(C)c1ccc(S(=O)(=O)c2cn(Cc3ccc(F)cc3)c3cc4c(cc3c2=O)OCO4)cc1,-1
8,c1ccc(Nc2nc(N3CCCC3)nc(N3CCCC3)n2)cc1,13.1
9,O=C(Cc1cccs1)NCc1cccc(F)c1,14.4
10,C(=N\N(c1ccccc1)c1ccccc1)/c1ccc2c(c1)OCO2,4.28
11,CCOc1ccc(Nc2nc(N)nc(CN(C)C3CCCCC3)n2)cc1,-71.5
12,Cc1cccc(Cn2c(N3CCCCC3C)nc3c2c(=O)[nH]c(=O)n3C)c1 (stereo not drawn),-57
13,CCCCn1nc(C(=O)N[C@@H](CCSC)c2nc3ccccc3[nH]2)c2ccccc2c1=O,-28.7
14,CCN1C(=O)C(=O)N(Cc2ccc(OC)c(F)c2)C1=O,15.1
15,COc1ccc(C(CNS(=O)(=O)c2ccc(C)cc2)N2CCN(C)CC2)cc1 (stereo not drawn),-45.2
16,CCn1nc(C)c(CN2CCC(C(=O)Nc3cccc(-c4cccc(Cl)c4)c3)CC2)c1C,-65
17,Cc1nn(-c2ccccc2)c(C)c1NC(=O)COC(=O)CCc1ccccc1,-10.2
18,CC(=O)Nc1ccc(NC(=O)CC2SC(=O)N(CC(=O)c3ccccc3)C2=O)cc1 (stereo not drawn),7.25
19,Cc1ccc(OCCSc2nnc(-c3ccncc3)n2C)cc1,-28.9

row,SMILES,"hERG current change (%, negative = inhibition) at 10uM [%]"
1,CCc1nnc(NC(=O)CSc2nnc(CSc3nc(C)cc(C)n3)o2)s1,3.21
2,CCC(C)(C)n1nnnc1C(c1ccc(OC)c(OC)c1)N1CCN(c2ccc(F)cc2)CC1.Cl (stereo not drawn),-72.9
3,CC(C)N1CCN(Cc2cccc([N+](=O)[O-])c2)CC1,-2.13
4,CN(CC(=O)Nc1cccc(F)c1)C(=O)CCC1CCCCC1,17.7
5,COC(=O)c1c(NC(=O)CS(=O)(=O)c2ccccc2)sc(C)c1C,-21.6
6,CC(C)n1c(O)c(N=NC(=O)C2COc3ccccc3O2)c2ccccc21 (stereo not drawn),12.4
7,O=C(CN1CCN(c2ccccc2)CC1)N1CCc2[nH]c3ccccc3c2C1,-26.9
8,COc1ccc(Cl)cc1C(=O)Nc1ccncc1,-26.2
9,Clc1ccc(-c2c[n+](Cc3ccc(Cl)cc3Cl)c3n2CCCCC3)cc1.[Br-],-66
10,Cn1nccc1C(=O)NC1CC(C)(C)Cc2c1cnn2-c1ccc(F)cc1 (stereo not drawn),-61.4
11,COC(=O)CSc1nnc(-c2ccoc2C)n1-c1ccc(OC)cc1,-18.3
12,CCOC(=O)c1sc(=S)n(-c2ccc(OC)cc2)c1N,15.2
13,CC(=O)N1CC(C)Sc2ccc(S(=O)(=O)NCCc3cccc(C)c3)cc21 (stereo not drawn),0.141
14,O=C(CN1C(=O)NC2(CCCCCC2)C1=O)N1CCN(S(=O)(=O)c2ccc(Cl)cc2)CC1,-23.9
15,CCOC(=O)c1ccc(NC(=O)c2cn(CCC#N)nc2-c2ccc3c(c2)OCCO3)cc1,-4.59
16,COc1ccc(C(=O)N/C(=C\c2ccco2)C(=O)NCc2cccnc2)cc1,-66.7
17,COc1cc(NC(=O)COC(=O)CNC(=O)c2ccc(C)s2)cc(OC)c1,4.76
18,CCOc1ccc(NC(=O)CCN2C(=O)CSc3ccccc32)cc1,-25.3
19,CCCn1ncc(CN2CCCC(C(=O)c3cccc(OC(C)C)c3)C2)c1C (stereo not drawn),-48.8
